From PubChem BioAssay (EPA / NIEHS)
Results filed as inconclusive are left out. Activity calls are given as the source filed them. Rule for the calls, unless noted: active = hit-call score of the fitted dose curve at least 0.9, where 1 is the maximum; inactive = score below 0.9.

How the values were obtained:
[1] = CCTE_Shafer_MEA_dev_firing_rate_mean: CCTE's Neural Network Formation Assay for Mean Firing Rate, Shafer Lab (AID 2284031)
How it was run: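 Rat primary cortical neurons were seeded on multielectrode arrays and treated from plating through day 12, with redosing at each feed. Spontaneous spiking was recorded four times; mean firing rate AUC was fitted downward against DMSO.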

[2] = CCTE_Shafer_MEA_dev_per_burst_spike_percent: CCTE's Neural Network Formation Assay for Percent of Spikes in a Burst, Shafer Lab (AID 2284032)
How it was run: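 Rat primary cortical neurons on 16-electrode MEA wells, dosed from plating day 0 for 12 days with renewal on DIV 5 and 9; spikes-in-bursts percentage averaged over bursting electrodes, collapsed as AUC across days 5, 7, 9, 12; loss direction versus DMSO.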

[3] = CCTE_Shafer_MEA_dev_active_electrodes_number: CCTE's Neural Network Formation Assay for Number of Active Electrodes, Shafer Lab (AID 2284040; active = hit-call score of the fitted dose curve at least 0.9, where 1 is the maximum)
How it was run: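 Primary rat cortical neurons on 16-electrode MEA wells, exposed from day 0 through day 12 with compound renewed at DIV 5 and 9 feeds. Active electrodes (mean firing ≥5 spikes/min) counted at DIV 5, 7, 9, 12; trapezoidal AUC across days, loss-of-signal versus DMSO.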

[4] = CCTE_Shafer_MEA_dev_burst_rate: CCTE's Neural Network Formation Assay for Burst Rate, Shafer Lab (AID 2284042)
How it was run: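 Primary rat cortical neurons on PEI-coated 48-well MEA plates (laminin added with cells at plating) (16 electrodes/well), exposed from plating to day 12, dosing renewed at DIV 5 and 9. Burst rate averaged over active electrodes, recorded DIV 5, 7, 9, 12, summarized as AUC; loss versus DMSO.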

[5] = CCTE_Shafer_MEA_dev_bursting_electrodes_number: CCTE's Neural Network Formation Assay for Number of Bursting Electrodes, Shafer Lab (AID 2284043; active = hit-call score of the fitted dose curve at least 0.9, where 1 is the maximum)
How it was run: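 Primary rat cortical neurons were cultured on PEI-coated 48-well MEA plates (16 electrodes/well) and exposed from plating through day 12, with compound renewed at feeds on DIV 5 and 9. Electrodes bursting ≥1 per 2 min were counted on DIV 5, 7, 9, 12; trapezoidal AUC taken.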

[6] = CCTE_Shafer_MEA_dev_per_burst_interspike_interval: CCTE's Neural Network Formation Assay for Burst Interspike Interval, Shafer Lab (AID 2284044);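 note: mean spike spacing inside bursts as AUC over recordings on days 5 7 9 12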
How it was run: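 Rat cortical primary cultures, 16 electrodes/well; compound from plating, renewed with full media change DIV 5 and 9. Spikes via adaptive detector; per-burst ISI well-mean over active bursting electrodes; AUC of DIV 5/7/9/12 recordings; loss-direction fit vs DMSO.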

[7] = CCTE_Shafer_MEA_dev_burst_duration_mean: CCTE's Neural Network Formation Assay for Mean Burst Duration, Shafer Lab (AID 2284045)
How it was run: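 Primary rat cortical neurons on PEI-coated 16-electrode MEA wells, exposed from plating through day 12 with compound renewed at DIV 5 and 9; spontaneous activity recorded days 5, 7, 9, 12. Well-mean burst duration collapsed as trapezoidal AUC, fitted for loss versus DMSO.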

[8] = CCTE_Shafer_MEA_dev_interburst_interval_mean: CCTE's Neural Network Formation Assay for Mean Interburst Interval, Shafer Lab (AID 2284046);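 note: well-mean interburst interval of bursting electrodes as AUC over four recording days; curve fitted for decrease in interburst interval relative to DMSO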
How it was run: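 Recordings on days 5, 7, 9 and 12 give well-mean interburst interval across actively bursting electrodes, summarized as area under the curve. Cultures: rat cortical neurons, continuous exposure from day 0, compound renewed at feeds; decrease analyzed versus DMSO.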

[9] = CCTE_Shafer_MEA_dev_inter_network_spike_interval_mean: CCTE's Neural Network Formation Assay for Mean Inter-network Spike Interval, Shafer Lab (AID 2284047)
How it was run: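 Primary rat cortical neurons on 16-electrode MEA wells, exposed from plating day 0 through DIV 12, compound renewed at DIV 5 and 9 media changes. Mean interval between network-spike peaks recorded DIV 5, 7, 9, 12; collapsed as trapezoidal AUC, fitted downward versus DMSO.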

[10] = CCTE_Shafer_MEA_dev_network_spike_peak: CCTE's Neural Network Formation Assay for Mean Number of Electrodes in Network Spike, Shafer Lab (AID 2284049)
How it was run: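 Continuous 12-day exposure of rat cortical cultures, starting at plating, on MEA plates. Endpoint: electrodes participating in network-spike peaks, AUC across DIV 5–12, DMSO as negative control.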

[11] = CCTE_Shafer_MEA_dev_spike_duration_mean: CCTE's Neural Network Formation Assay for Mean Spike Duration, Shafer Lab (AID 2284051);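 note: mean network spike duration pooled as area under curve over DIV 5 to 12 recordings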
How it was run: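 Primary rat cortical neurons on 16-electrode MEA wells (PEI-coated, laminin in plating drop), exposed from plating through DIV 12 with compound renewed at DIV 5 and 9. Mean network-spike duration recorded DIV 5, 7, 9, 12; trapezoidal AUC across days, DMSO baseline.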

[12] = CCTE_Shafer_MEA_dev_network_spike_duration_std: CCTE's Neural Network Formation Assay for Standard Deviation of Network Spike Duration, Shafer Lab (AID 2284052);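 note: area under curve of spike duration SD across recording days 5 to 12; hits are decreases in network spike duration SD versus DMSO vehicle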
How it was run: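 Primary rat cortical neurons on PEI-coated 16-electrode MEA wells, exposed from plating day 0 through day 12 with compound renewed at DIV 5 and 9. Network spike duration SD recorded on days 5, 7, 9, 12, collapsed as trapezoidal AUC; loss-of-signal fit versus DMSO.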

[13] = CCTE_Shafer_MEA_dev_per_network_spike_spike_number_mean: CCTE's Neural Network Formation Assay for Mean Number of Spikes in a Network Spike, Shafer Lab (AID 2284053)
How it was run: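 Primary rat cortical neurons on 48-well, 16-electrode MEA plates were exposed from plating to DIV 12, with dosing renewed on DIV 5 and 9. Spikes per network spike (0.05 s peak window) were recorded on DIV 5, 7, 9 and 12 and collapsed as trapezoidal AUC versus DMSO.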

[14] = CCTE_Shafer_MEA_dev_per_network_spike_spike_percent: CCTE's Neural Network Formation Assay for Percent of Spikes in a Network Spike, Shafer Lab (AID 2284054)
How it was run: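 Primary rat cortical neurons on 16-electrode MEA wells (PEI-coated, laminin at plating), exposed from day 0 with renewal at DIV 5 and 9; spikes within 0.05 s of network-spike peaks over total spikes, AUC across days 5, 7, 9, 12.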

[15] = CCTE_Shafer_MEA_dev_LDH: CCTE's Lactate Dehydrogenase Assay for Cytotoxicity in the Neural Network Formation Assay, Shafer Lab (AID 2284068; active = hit-call score of the fitted dose curve at least 0.9, where 1 is the maximum;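 note: exposure for twelve days from plating with re-dosing on DIV 5 and 9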)
How it was run: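 Primary rat cortical neurons were plated on PEI/laminin MEA plates and exposed from day 0 for twelve days, with compound renewed at DIV 5 and 9. Cytotoxicity was determined by spectrophotometric LDH assay relative to DMSO.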

[16] = CCTE_Shafer_MEA_dev_AB: CCTE's Alamar Blue Assay for Cytotoxicity in the Neural Network Formation Assay, Shafer Lab (AID 2284083; active = hit-call score of the fitted dose curve at least 0.9, where 1 is the maximum;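 note: twelve days of exposure from plating with re-dosing on DIV 5 and 9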)
How it was run: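 Primary rat cortical neurons on PEI-coated 48-well MEA plates, 1.5 x 10^5 cells/well in laminin drop; compound exposure from day 0 of plating for twelve days, renewed at medium changes on DIV 5 and 9. Viability read as resazurin reduction by fluorescence, relative to DMSO.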

[17] = CCTE_Shafer_MEA_dev_mutual_information_norm: CCTE's Neural Network Formation Assay for Mutual Information Normalization, Shafer Lab (AID 2284091)
How it was run: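 Rat cortical cultures, 48-well MEA, continuous exposure DIV 0–12 with full media/compound change DIV 5 and 9. Readout: inter-electrode mutual information, AxIS adaptive spike detection; AUC across DIV 5/7/9/12 recordings; DMSO baseline, negative fitting direction.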

[18] = CCTE_Shafer_MEA_dev_correlation_coefficient_mean: CCTE's Neural Network Formation Assay for Mean Correlation Coefficient, Shafer Lab (AID 2284093)
How it was run: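 Spontaneous activity recorded on days 5, 7, 9 and 12 post-plating; pairwise spike correlations are averaged across active electrodes and collapsed to an area-under-curve. Rat cortical cultures are dosed from plating through 12 days, with compound renewed at media changes.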

[19] = UKN2_HCS_IMR90_neural_migration: University of Konstanz (UKN) Leist Lab Neural Crest Cell Migration Assay in human induced IMR90 Pluripotent Stem Cells (UKN2) (AID 2284204); conditions: actives raise or lower the signal
How it was run: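 iPSC-derived IMR90 neural crest cells on PLO/laminin/fibronectin were seeded around silicone stoppers; after stopper removal, migration in N2-S medium with EGF and FGF ran 24 h before 24 h chemical exposure. Calcein-AM/Hoechst high-content imaging; bidirectional fit versus DMSO.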

[20] = IUF_NPC1b_proliferation_BrdU_72hr: Leibniz Research Institute for Environmental Medicine (IUF) 72-hour Neural Progenitor Cell Bromodeoxyuridine (BrdU) Proliferation Assay (NPC1b) (AID 2284207)
How it was run: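 hNPC spheres (primary, GW 16-19 fetal cortex), single sphere/well, EGF+FGF medium; 72 h compound, no renewal; BrdU pulse last 16 h; luminescent ELISA; activity vs DMSO baseline; growth-factor withdrawal as positive control.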

[21] = IUF_NPC1a_proliferation_area_72hr: Leibniz Research Institute for Environmental Medicine (IUF) 72-hour Neural Progenitor Cell Proliferation Area Assay (NPC1a) (AID 2284208)
How it was run: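 Read-out: increase in sphere area over 72 h by automated phase-contrast imaging, fitted in positive direction versus DMSO baseline. One hNPC sphere (0.25-0.35 mm) per well in EGF/FGF medium; growth-factor withdrawal served as positive control.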

[22] = IUF_NPC1_viability_72hr: Viability Assessment at 72 hours in the Leibniz Research Institute for Environmental Medicine (IUF) Neural Progenitor Cell Proliferation Assay (NPC1) (AID 2284209)
How it was run: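 hNPC spheres, 1/well, EGF+FGF medium, 37C/5% CO2; dosed day 0, 72 h, no re-dosing. Resazurin reduction (alamar blue) fluorescence; DMSO = negative control/baseline; growth-factor-free wells as positive control.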

[23] = CCTE_Mundy_HCI_Cortical_Synap_Neur_Matur_NeuriteSpotCountPerNeuriteLength: CCTE's Synaptogenesis and Neurite Maturation Assay in rat cortical cells for Neurite Spot Count per Neurite Length, Mundy Lab (AID 2284210)
How it was run: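 Rat primary cortical cultures, glia arrested with AraC at DIV 5, were dosed with media change at DIV 7 and fixed at DIV 12. Synaptophysin puncta per MAP2-labelled neurite length were quantified by high-content imaging versus DMSO.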

[24] = CCTE_Mundy_HCI_Cortical_Synap_Neur_Matur_BPCount: CCTE's Synaptogenesis and Neurite Maturation Assay in rat cortical cells for Branch Point Count, Mundy Lab (AID 2284211)
How it was run: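 Rat primary cortical cultures, AraC added DIV 5; chemicals dosed DIV 7 through DIV 12. Fixed cells stained for MAP2, synaptophysin and Hoechst; neurite branch points counted by automated high-content imaging, fitted relative to DMSO.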

[25] = CCTE_Mundy_HCI_Cortical_NOG_NeuriteCount: CCTE's Neurite Outgrowth Assay in rat cortical cells for Neurite Count, Mundy Lab (AID 2284212);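 note: cells fixed about two days after chemical exposure began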
How it was run: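 Neurite number per cell from high-content imaging of betaIII-tubulin immunostaining, with Hoechst nuclear counterstain.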

[26] = CCTE_Mundy_HCI_Cortical_NOG_NeuriteLength: CCTE's Neurite Outgrowth Assay in rat cortical cells for Neurite Length, Mundy Lab (AID 2284213)
How it was run: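 Neurite length was read by high-content imaging of βIII-tubulin-labelled neurites in rat primary cortical cultures. Activity was fitted relative to DMSO.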

Measured: AC50

COP(=O)(OC)SCN1C(=O)c2ccccc2C1=O
active: [20] 24.8 µM
inactive: all other assays above
